Screening results: PubChem, National Center for Advancing Translational Sciences (NCATS)
TDP1 block: qHTS Assay for Inhibitors of Tyrosyl-DNA Phosphodiesterase (TDP1) | 350,000 tested, 0.28% active | recombinant TDP1, AlphaScreen DNA substrate cleavage | Tyrosyl-DNA phosphodiesterase 1 (Homo sapiens), Q9NUW8 | Potency, µM (series often up to 130 µM), for inactives: at the top dose activity change, negative = inhibition, actives largely listed as inhibitors; note: potency is the fitted concentration of half-maximal effect; % is set by controls: 0 for no effect and ±100 for the full control effect; nearly all actives have a fitted effect of over 40% in size
Target sequence (Q9NUW8 whole entry, looked up): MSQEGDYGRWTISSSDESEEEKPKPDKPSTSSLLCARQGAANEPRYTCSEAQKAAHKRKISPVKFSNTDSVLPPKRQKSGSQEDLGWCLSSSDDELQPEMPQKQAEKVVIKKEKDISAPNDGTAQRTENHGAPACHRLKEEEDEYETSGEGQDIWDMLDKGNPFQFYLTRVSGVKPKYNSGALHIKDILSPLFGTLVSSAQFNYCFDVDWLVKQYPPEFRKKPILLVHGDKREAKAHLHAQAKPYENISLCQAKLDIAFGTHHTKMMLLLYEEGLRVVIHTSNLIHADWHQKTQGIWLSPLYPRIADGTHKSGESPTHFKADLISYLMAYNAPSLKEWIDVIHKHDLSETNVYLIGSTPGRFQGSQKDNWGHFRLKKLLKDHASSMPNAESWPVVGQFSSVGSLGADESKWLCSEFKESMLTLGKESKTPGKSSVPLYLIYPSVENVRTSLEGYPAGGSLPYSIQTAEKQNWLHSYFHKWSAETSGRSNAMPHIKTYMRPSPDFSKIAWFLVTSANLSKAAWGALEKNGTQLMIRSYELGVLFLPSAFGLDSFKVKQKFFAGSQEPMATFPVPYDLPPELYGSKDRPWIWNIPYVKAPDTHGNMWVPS
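E. coli-derived human Tdp1, 1 nM final. Cpd preinc 15 min RT; substrate 15 nM final, 5 min RT; AS bead mix 10 ug/ml final, 10 min RT. Signal loss = tyrosine-FITC cleavage. No-enzyme wells = max signal.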
HepG2 viability: qHTS for Inhibitors of TGF-b: Cytotox Counterscreen; Potency, µM (top dose mostly 46.1 µM), inactives show top-dose activity change, negative = cytotoxicity, usual class: cytotoxic; 410,000 tested, 0.76% active; HepG2 CAGA-GFP viability, ATP luminescence, 18 h; AID 588856, 2011; note: potency is the fitted concentration of half-maximal effect
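CellTiter-Glo luminescence gave cytotoxicity after 18 hours at 37 degrees C. The cells were HepG2 CAGA-GFP in 1% FBS DMEM, stimulated with 500 pg/mL TGF-beta after compound addition. %Activity was normalised to no-cell wells (complete cell-killing) and DMSO (no toxicity), and curves were fitted and classified.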
IL-1B inflam inh: qHTS for Inhibitors of Inflammasome Signaling: IL-1-beta AlphaLISA Primary Screen; THP-1 LPS/ATP IL-1B secretion, AlphaLISA, 16 h; hits give low values; activity change, % at 57.5 µM; 360,000 tested, 4.7% active; AID 743279, 2014; in the data active = activity change below about -50%; inconclusive = mostly about -30% to -49%; note: % is set by controls: 0 for no effect and ±100 for the full control effect
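THP-1 cells pretreated 1 hr with compounds (up to 57.5 uM final), then stimulated with LPS (250 ng/mL final) plus ATP (1.25 mM final); secreted IL-1B measured by AlphaLISA after 16 hr, decreased signal indicating inhibition.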
TDP1 cell CPT: qHTS for Inhibitors of human tyrosyl-DNA phosphodiesterase 1 (TDP1): qHTS in cells in presence of CPT. chicken DT40 Tdp1-/-;hTDP1 cells + 20 nM CPT, ATP luminescence, 48 h. Potency, µM (titrated, usually from 46.2 µM), without a hit: top-dose activity change, negative = growth inhibition, hits mostly inhibitors. 420,000 tested, 12% active. AID 686979, 2013; note: potency is the fitted concentration of half-maximal effect; % is set by controls: 0 for no effect and ±100 for the full control effect; nearly all actives have a fitted effect of over 55% in size
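Chicken DT40 Tdp1-/- cells complemented with human TDP1, 400 cells/well, exposed to compounds plus 20 nM camptothecin for at least 48 h at 37 C; viability read as ATP content by CellTiter-Glo luminescence.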
DT40 TDP1 no CPT: qHTS for Inhibitors of human tyrosyl-DNA phosphodiesterase 1 (TDP1): qHTS in cells in absence of CPT. DT40 Tdp1-/- hTDP1 cells, no CPT, ATP luminescence, 48 h. Potency, µM (doses to about 46.2 µM), for the others: top-dose activity change, negative = growth inhibition, actives largely listed as inhibitors. 420,000 tested, 15% active; note: potency is the fitted concentration of half-maximal effect; % is set by controls: 0 for no effect and ±100 for the full control effect; nearly all actives have a fitted effect of over 55% in size
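Growth kinetics read by CellTiter-Glo luminescence after ≥48 hr at 37 °C. Cells: DT40 Tdp1-/- stably carrying human TDP1, 400 per well, compound exposure in the absence of CPT (DMSO vehicle).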
TGFb SMAD3 inh: qHTS for Inhibitors of TGF-b | HepG2 CAGA-GFP TGF-b/SMAD3 reporter, GFP fluorescence, 18 h; TGF-beta stimulated, 500 pg/mL final | Potency, µM (series often up to 46.1 µM), inactives show at the top dose activity, negative = inhibition, hits mostly inhibitors | 410,000 tested, 1.2% active | AID 588855, 2011; note: potency is the fitted concentration of half-maximal effect; % is set by controls: 0 for no effect and ±100 for the full control effect; nearly all actives have a fitted effect of over 65% in size
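Cell-based qHTS in HEPG2 carrying a CAGA-GFP Smad reporter; compounds added before 500 pg/mL final TGF-beta, 18 h incubation at 37 degrees C, GFP fluorescence quantified per cell by imaging cytometry.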
* = called active by the depositor; ? = inconclusive; . = not tested or not shown; [ ] = dose if it differs, or a comment. Sampled rows, rich in hits. Any-hit rate of the full collection: about 18%. Unless noted, calls come from the whole dose curve; as a rule, active = well fitted curve in the direction sought with a large enough effect; inconclusive = small, poorly fitted or top-dose-only effect, or another doubt; inactive = no such curve, though single readings can be large; an effect the other way counts as inactive or inconclusive.

SMILES | TDP1 block | HepG2 viability | IL-1B inflam inh | TDP1 cell CPT | DT40 TDP1 no CPT | TGFb SMAD3 inh
O=C(NCC1Cc2cc(-c3cncnc3)cc(Cl)c2O1)c1cccc(Cn2cccn2)c1 (configuration not stated) | . | . | . | 3.3%[9.04 µM] | -25.3% | .
CC1CC(C)CN(C(=O)c2ccc(CSc3nc4ccncc4[nH]3)cc2)C1 (configuration not stated) | -1.3% | -69.8% | 3.0 | ? | 11.6µM* | -45.7%
Cc1ccc2nc(SCC(=O)NCC3Cc4cc(-c5ncccc5C)ccc4O3)[nH]c2c1 (configuration not stated) | . | . | . | 3.4%[9.04 µM] | ? | .
Cc1csc(NC(=O)C2CCCN(S(=O)(=O)c3ccc(Br)s3)C2)n1 (configuration not stated) | 3.6% | 5.3% | -14.3 | 16.4µM* | 18.4µM* | 17.8µM*
O=C1CCCc2cc(S(=O)(=O)N3CCCC(C(=O)NCc4ccccc4Cl)C3)ccc2N1 (configuration not stated) | 5.3% | -10.3% | . | . | . | 4.6%
COc1ccc(-c2nc(S(=O)(=O)c3ccccc3)c(N3CCN(C)CC3)o2)cc1 | . | -4.7% | ? | ? | ? | -18.3%
CCCC[n+]1c(C)ccc2ccccc21 | . | -2.2% | . | ? | 15.8µM* | -16.8%
CC(=O)Nc1nnc2n1CCS2 | 1.1% | -3.8% | . | -8.7% | -2.4% | -0.7%
Cc1onc(-c2ccccc2Cl)c1C(=O)N1CCN(C)CC1 | -10.0% | -5.0% | 29.8 | 8.5% | -3.2% | 2.7%
C/C=C/c1ccc(OCC(=O)OCc2csc(CC(=O)Nc3ccccc3C)n2)c(OC)c1 | 1.4% | -4.3% | 0.0 | -1.2% | -22.7% | -22.5%
CCN1CCS/C1=C/C=C/C1=[N+](CC)CCS1 | 8.1% | -12.1% | 9.5 | 0.184µM* | 0.146µM* | -3.3%
C=CC[C@@H]1[C@H](O)CC[C@@]2(C)[C@H]1CC[C@@H]1[C@@H]2CC[C@]2(C)C([C@H](C)CCCC(C)C)CC[C@@H]12 (some centres not stated) | 3.7% | . | . | . | . | .
COc1ccccc1CNC(=O)CN(Cc1ccc(Cl)cc1)S(C)(=O)=O | 3.6% | -26.0% | -0.7 | -19.1% | ? | 3.3%
C=C[C@@H](C1=CC(=O)C(OC)=C(OC)C1=O)c1ccccc1 | 9.3% | . | . | 1.16µM* | 0.731µM* | .
O=C(NCCC1CCCCN1S(=O)(=O)c1cccs1)C(=O)Nc1ccc(F)cc1 (configuration not stated) | 2.2% | -17.3% | -62.8* | ? | ? | -20.3%
C[n+]1c(/C=C/c2ccc(N)cc2)sc2ccccc21 | . | -12.5% | . | 17.8µM* | ? | -11.5%
Cc1ccc(S(=O)(=O)c2c(C)c(C)c(C)[nH]c2=O)cc1 | . | 0.2% | 13.4 | -25.7% | 13.2% | 0.0%
COc1ccc(/C=C/C(=O)N/C(=C\c2ccco2)C(=O)NCCc2nc3ccccc3[nH]2)cc1 | 5.7% | -39.5% | 0.0 | 20.6µM* | 18.4µM* | ?
O=C(Nc1nnc(S(=O)(=O)N2CCCc3ccccc32)s1)c1ccccc1Cl | -2.6% | -19.8% | . | ? | ? | ?
COC(=O)c1nnn(-c2ccc(Br)cc2)c1C(=O)OC | -5.0% | -7.6% | . | -3.9% | -7.5% | 2.7%
COCCCNC(=O)C1CCCN(S(=O)(=O)c2ccc3c(c2)oc(=O)n3C)C1 (configuration not stated) | 6.4% | 5.8% | . | -14.6% | -1.7% | 1.2%
CCCCNc1sc(S(=O)(=O)CCC)nc1S(=O)(=O)c1ccc(C)cc1 | 5.1% | -8.0% | . | ? | 20.6µM* | ?
CCOc1ccccc1C1CC(=O)Nc2cc3c(cc21)OCCO3 (configuration not stated) | 3.7% | -8.6% | 7.2 | 1.03µM* | 0.517µM* | ?
Cc1ccc(-c2c3c(nc4sc(C(N)=O)c(N)c24)CCCC3)o1 | 2.5% | -1.3% | -25.4 | -5.0% | -23.6% | ?
C=CCOc1ccccc1CN1CCC(n2nccc2NC(=O)c2ccccc2)CC1 | 4.3% | -26.9% | ? | -18.5% | -10.8% | -12.6%
SMILES | TDP1 block | HepG2 viability | IL-1B inflam inh | TDP1 cell CPT | DT40 TDP1 no CPT | TGFb SMAD3 inh
Cc1c(C)n(Cc2ccccc2)c2ncnc(N)c12 | 8.1% | -13.1% | -6.5 | 14.6µM* | 23.1µM* | -3.9%
Cc1cccc(Cn2c(=O)n(CCc3ccccc3)c(=O)c3sc4ccccc4c32)c1 | 3.8% | 11.5% | . | -2.6% | -10.6% | -13.0%
O=C(O)CSc1ccnc2cc(Cl)ccc12 | . | -5.2% | 10.3 | 6.7% | 9.7% | 7.2%
COC(=O)C1=C(O)/C(=C\c2cc(C)n(-c3ccccc3F)c2C)N=C1C | 6.2% | -1.4% | 29.4 | -18.7% | -22.6% | 0.6%
CC(C)(Oc1ccc(Cl)cc1)C(=O)NCc1n[nH]c(=O)c2ccccc12 | -2.5% | 1.5% | 33.4 | 20.6µM* | ? | 0.4%
CCC(=O)N1CCc2cc(Br)cc(S(=O)(=O)N3CCCC(C(=O)Nc4cccc(C)c4C)C3)c21 (configuration not stated) | -1.8% | -17.5% | . | ? | ? | -23.9%
CC(=O)Nc1ccc(C(=O)OCC(=O)N2CCC(Cc3ccccc3)CC2)cc1 | 2.0% | -17.9% | -3.5 | -22.6% | -28.1% | -5.9%
N#C/C(=C(/O)COC(=O)CSc1ccc(Cl)cc1)c1nc2ccccc2[nH]1 | 8.1% | -13.6% | -102.0* | 18.4µM* | 5.17µM* | 17.1%
Cc1ccc2occ(/C=N/NC(=O)[C@@H](N)Cc3ccccc3)c(=O)c2c1 | 7.7% | 10µM* | 0.6 | -5.0% | ? | -22.2%
Cc1cc(C)nc(Nc2cccc(Cl)c2)n1 | . | -2.3% | -3.9 | -5.5% | -5.9% | 6.9%
COc1ccc(-c2ccc3c(c2)S(=O)(=O)c2cccc(C(=O)NC4CCCCC4)c2C3=O)cc1OC | -3.5% | -32.7% | 16.0 | 14.6µM* | 23.1µM* | 4.9%
CC(C)(C)C(=O)Nc1cc(NC(=O)C(C)(C)C)cc(C(=O)NNC(=O)c2ccncc2)c1 | . | -30.1% | ? | -16.7% | 16.5% | -5.0%
Fc1ccc(Nc2nc3ccccc3n3cnnc23)c(F)c1 | 0.0% | 4.2% | . | -1.3% | -20.8% | -0.2%
COc1ccc(NC(=O)CC23CC4CC(CC(Br)(C4)C2)C3)c(OC)c1 | . | 5.6% | 18.5 | 14.8% | -1.6% | 16.6%
CCOc1ccc(N2CC(C(=O)NCCc3ccc(F)cc3)CC2=O)cc1 (configuration not stated) | 15.2% | -4.0% | -1.2 | 2.3% | -7.4% | -18.3%
Cc1ccc(NC(=O)CSc2ccc3c(c2)OCCO3)c(O)c1 | 3.0% | -13.4% | 0.4 | 18.4µM* | ? | ?
Cc1noc(NS(=O)(=O)c2ccc(NC(=O)CCN3C(=O)c4ccccc4C3=O)cc2)c1C | -5.1% | 11.9% | 3.7 | 4.1% | 0.4% | 0.4%
